Screening data deposited in PubChem BioAssay by National Center for Advancing Translational Sciences (NCATS).
Marburg entry inh: Marburg virus entry inhibition. 300,000 compounds, 1.8% hits. Marburg virus pseudotyped entry inhibition, cell reporter. Potency, µM (series often up to 37.8 µM), for inactives: at the highest dose activity change, negative = inhibition, hits mostly inhibitors; calls by dose curve; tested in HEK293 cells; note: potency is the fitted concentration of half-maximal effect
HCMV antiviral: blocks human cytomegalovirus replication; HFF cells, HCMV-luciferase reporter, 72 h; hits give low values; activity change, negative = inhibition, % at 57.5 µM; 410,000 compounds, 4.5% hits; in the data active = activity change below about -60%; inconclusive = no clear call, values can overlap the other calls; inactive = above about -39%
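Cell-based, HFFs, 1000 cells/well, 16 h 37C; cpds in DMSO + HCMV-luc, MOI 1 PFU/cell; 72 h 37C; OneGlo luminescence after 5 min RT; norm. to buffer vs Salinomycin 10uM.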
FMDV antiviral: blocks foot and mouth disease virus | Potency, µM (doses to about 57.9 µM), for the others: top-dose activity change, negative = inhibition, hits mostly inhibitors | FMDV antiviral cell-based qHTS | 410,000 compounds, 1.2% hits; calls by dose curve; tested in HEK293T cells; note: read-out not given here; potency is the fitted concentration of half-maximal effect; nearly all actives have a fitted effect of over 45% in size
FBPA Giardia inh: Giardia lamblia aldolase inhibition | A8B2U2 | purified Giardia FBPA | Potency, µM (top dose mostly 59.6 µM), for inactives: at the highest dose activity, negative = inhibition, actives largely listed as inhibitors | 290,000 compounds, 0.71% hits; note: potency is the fitted concentration of half-maximal effect; nearly all actives have a fitted effect of over 55% in size
Target sequence (A8B2U2 whole entry, looked up): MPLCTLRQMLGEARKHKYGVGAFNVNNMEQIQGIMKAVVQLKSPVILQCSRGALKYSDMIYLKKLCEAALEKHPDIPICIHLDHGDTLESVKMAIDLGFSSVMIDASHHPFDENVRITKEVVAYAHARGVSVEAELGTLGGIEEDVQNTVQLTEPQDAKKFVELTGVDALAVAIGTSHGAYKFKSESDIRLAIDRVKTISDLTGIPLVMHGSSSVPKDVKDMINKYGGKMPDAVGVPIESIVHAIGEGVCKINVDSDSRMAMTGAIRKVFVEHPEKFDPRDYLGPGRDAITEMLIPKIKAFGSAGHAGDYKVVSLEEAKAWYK
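40 nM FBPA preincubated 10 min at RT with compound (up to 57.5 uM final), then substrate plus GAPDH/TPI/NAD/arsenate coupling and diaphorase/resazurin added. Fluorescence read after 20 min at RT, 525/598 nm.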
Lassa entry inh: Lassa virus entry inhibition; Lassa virus pseudotype entry inhibition, cell reporter; Potency, µM (doses to about 37.9 µM), for inactives: at the top dose activity change, negative = inhibition, usual class: inhibitors; 300,000 compounds, 1.2% hits; calls by dose curve; tested in HEK293 cells; note: potency is the fitted concentration of half-maximal effect; nearly all actives have a fitted effect of over 50% in size
HCV inhibitor: inhibitors of hepatitis C virus infection; 340,000 compounds, 3.4% hits; Potency, µM (doses to about 41.8 µM), without a hit: top-dose activity change, negative = inhibition, most hits filed as inhibitors; Huh7.5.1 HCVcc-Cre infection, luciferase reporter, 44 h; note: potency is the fitted concentration of half-maximal effect
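Whole-lifecycle infectious HCVcc-Cre system; cells 1,000/well, compound then virus (~0.5 moi) added 4 h after plating, 44 h culture. Luciferase read 15 sec following 15 min substrate incubation, room temp.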
The depositor's hits bear a star; [ ] = dose if it differs, or a comment. A selection: hits, their analogues and other compounds. The true share with any hit is near 8.3%. Unless noted, calls come from the whole dose curve; as a rule, active = well fitted curve in the direction sought with a large enough effect; inconclusive = small, poorly fitted or top-dose-only effect, or another doubt; inactive = no such curve, though single readings can be large; an effect the other way counts as inactive or inconclusive. % is set by controls: 0 for no effect and ±100 for the full control effect.

Results for Cc1ccc(C)c(Cn2c(=O)n(Cc3ccccc3)c(=O)c3sc4ccccc4c32)c1 ?
Marburg entry inh: 13.3%[46.1 µM]; HCMV antiviral: 5.8; FMDV antiviral: inconclusive; Lassa entry inh: -8.2%[46.1 µM]

Results for COc1cc(=O)n2c(c1C(=O)N(C)Cc1nonc1C)CCN(Cc1cc(F)ccc1F)CC2 ?
FMDV antiviral: -3.7%

Results for Cc1ccc(-c2nn(-c3ccccc3)cc2C(=O)N2CCN(c3ccccn3)CC2)cc1 ?
Marburg entry inh: inconclusive; HCMV antiviral: -5.7; FMDV antiviral: -8.7%; FBPA Giardia inh: -3.1%; Lassa entry inh: -18.9%; HCV inhibitor: 11.2µM*

Results for O=C(CCl)N(c1ccccc1)c1ccccc1 ?
Marburg entry inh: inconclusive; HCMV antiviral: -98.3*; FMDV antiviral: 14.1µM*; FBPA Giardia inh: -2.3%; Lassa entry inh: inconclusive; HCV inhibitor: 8.91µM*

Results for CCCSc1nc2c(c(=O)[nH]1)C(c1ccc(O)c(OCC)c1)CC(=O)N2 (stereo not drawn) ?
Marburg entry inh: inconclusive; HCMV antiviral: 29.7; FMDV antiviral: 4.3%; Lassa entry inh: 11.6%[46.1 µM]

Results for CNC1CCC(c2ccc(Cl)c(Cl)c2)c2ccccc21 (stereo not drawn) ?
FMDV antiviral: -14.8%; FBPA Giardia inh: -3.9%

How did CCOc1ccccc1OCCCOc1ccc([N+](=O)[O-])cc1Cl do in these assays?
Marburg entry inh: -1.6%[46.1 µM]; HCMV antiviral: -17.8; FMDV antiviral: -14.9%; FBPA Giardia inh: -22.7%; Lassa entry inh: 11.2%; HCV inhibitor: 12.6µM*

What do the screens show for `O=C(NC(=S)NNC(=O)c1cnccn1)c1ccc(F)cc1`?
HCMV antiviral: -24.9; FMDV antiviral: 4.5%; FBPA Giardia inh: 5.3%; HCV inhibitor: 14.1µM*

How did CCC1=C2CC[C@H]3C(=O)N(c4ccccc4)C(=O)[C@H]3[C@H]2[C@@]2(C)C(=O)N(Cc3ccccc3)C(=O)N2C1=O do in these assays?
FBPA Giardia inh: 0.2%

Results for CCOC(=O)c1cccn1C1C(=O)N(Cc2ccc(Cl)nc2)c2c(F)cccc21 (stereo not drawn) ?
HCMV antiviral: -4.6

What do the screens show for `COc1ccc(CN(C)C(=O)/C=C/c2ccc(S(=O)(=O)N3CCCCCC3)cc2)cc1`?
Marburg entry inh: inconclusive; HCMV antiviral: inconclusive; FMDV antiviral: inconclusive; Lassa entry inh: 5.01µM*; HCV inhibitor: 11.2µM*

How did O=C(CN1CCN(c2ccc(O)cc2)CC1)Nc1cc([N+](=O)[O-])ccc1Cl do in these assays?
Marburg entry inh: inconclusive; HCMV antiviral: -68.5*; FMDV antiviral: inconclusive; FBPA Giardia inh: -25.2%; Lassa entry inh: 4.2%; HCV inhibitor: 1.3%

How did CSc1cc(-c2ccc(Cl)cc2)c(C(=O)NN)s1 do in these assays?
Marburg entry inh: inconclusive; HCMV antiviral: 9.4; FMDV antiviral: 1.5%; FBPA Giardia inh: -3.7%; Lassa entry inh: 11.1%; HCV inhibitor: 3.55µM*

Results for Cc1oc2ncn(CC(C)C)c(=O)c2c1C(=O)NCCCN(Cc1ccccc1)C(C)C ?
HCMV antiviral: 4.3; FMDV antiviral: 0.0%; Lassa entry inh: 19.4%[46.1 µM]

What do the screens show for `COC(=O)CC1c2ccccc2C=C(/C=C/c2ccc3c(c2)OCO3)N1C(=O)OC` (stereo not drawn)?
Marburg entry inh: -18.2%[14.2 µM]; FBPA Giardia inh: -0.3%[12.9 µM]

Results for Cc1ccc(C(=O)N/C(=C\c2ccc(-c3ccccc3[N+](=O)[O-])o2)C(=O)NCCN(C)C)cc1 ?
Marburg entry inh: inconclusive; HCMV antiviral: 5.5; FMDV antiviral: -15.9%; FBPA Giardia inh: 5.01µM*; Lassa entry inh: -5.1%[46.1 µM]; HCV inhibitor: -26.9%

Results for Fc1cccc(CNCCc2c[nH]c3ccccc23)c1 ?
HCMV antiviral: -24.4; FMDV antiviral: 12.4%; FBPA Giardia inh: -4.2%; HCV inhibitor: 8.8%

Results for Cc1c(C(=O)N2CCCCC2CCN2CCCC2=O)oc2c(F)cccc12 (stereo not drawn) ?
Marburg entry inh: -1.2%; HCMV antiviral: -63.3*; FMDV antiviral: -3.3%; Lassa entry inh: 2.1%; HCV inhibitor: 20.2%

Results for COc1cc(OC)c(Nc2ncnc3onc(-c4cccc(Cl)c4)c23)cc1Cl ?
Marburg entry inh: 2.7%[46.1 µM]; HCMV antiviral: -6.0; FMDV antiviral: -5.7%; Lassa entry inh: 16.1%[46.1 µM]

Results for O=C(c1cccc(F)c1)N1CCC[C@@]2(CCN(Cc3ccccc3)C2)C1 ?
FMDV antiviral: -7.3%; FBPA Giardia inh: -0.6%

What do the screens show for `COc1ccc2c(c1)cc1n2CCN=C1N`?
Marburg entry inh: 10.3µM*; HCMV antiviral: 11.7; FBPA Giardia inh: -5.4%; Lassa entry inh: 1.7%; HCV inhibitor: -13.9%

What do the screens show for `CCc1cccc(CC)c1NC(=O)CCS(=O)(=O)c1ccc2c(c1)CCN2C(C)=O`?
Marburg entry inh: -10.8%[46.1 µM]; HCMV antiviral: -17.3; FMDV antiviral: -16.4%; Lassa entry inh: 7.4%[46.1 µM]

How did CN(Cc1c(C(=O)N/N=C/c2cccc(O)c2)nnn1-c1nonc1N)C1CCCCC1 do in these assays?
HCMV antiviral: 0.0; FMDV antiviral: 0.0%; FBPA Giardia inh: 13.1%; HCV inhibitor: 2.7%

Results for Fc1ccc(NN2CCOCC2)cc1-c1noc2ccccc12 ?
HCMV antiviral: -5.3

How did CNC(=O)c1ccc(CN(C)C(=O)/C=C/c2ccc(S(=O)(=O)N3CCCCCC3)cc2)cc1 do in these assays?
HCMV antiviral: -84.4*; FMDV antiviral: inconclusive

Results for CCc1nn2c(=O)cc(COC(=O)c3ccccc3NC(=O)COc3ccc(F)cc3)nc2s1 ?
HCMV antiviral: inconclusive; FMDV antiviral: 4.1%; Lassa entry inh: 10.6%[46.1 µM]

What do the screens show for `Cc1cc(C)cc(NC(=O)c2ccc3oc(=O)c(S(=O)(=O)c4ccc(F)cc4)cc3c2)c1`?
Marburg entry inh: inconclusive; HCMV antiviral: 5.3; FMDV antiviral: 20µM*; Lassa entry inh: -9.2%[46.1 µM]

What do the screens show for `Cc1cc(C(=O)CSc2ncnc3ccccc23)c(C)n1C1CC1`?
Marburg entry inh: 10.3%; HCMV antiviral: -9.8; FMDV antiviral: -29.9%; Lassa entry inh: -1.5%; HCV inhibitor: 10µM*

How did CCOc1ccc(OCC)c(S(=O)(=O)NC2CC(C)(C)NC(C)(C)C2)c1 do in these assays?
Marburg entry inh: inconclusive; HCMV antiviral: -15.8; FMDV antiviral: 82.9%; FBPA Giardia inh: 1.9%; Lassa entry inh: inconclusive; HCV inhibitor: 14.1%

Results for O=C(c1ccc(CS(=O)c2ccccc2Cl)o1)N1CCN(C2CCCCC2)CC1 (stereo not drawn) ?
HCMV antiviral: -100.6*; FMDV antiviral: 0.0%
